Test system: Vero E6 infected with SARS-CoV-2
Experiment: inhibition of SARS-CoV-2 cytopathic effect; higher = more antiviral protection, active = above 15
Details: 48 h

Measured: inhibition of SARS-CoV-2 cytopathic effect

Oc1cccc(Nc2ncc(F)c(Nc3cccc(O)c3)n2)c1
inactive: 1 nM 2.79% | 8.33 nM 0.2% | 100 nM 0.24% | 833.33 nM -2.05% | 10000 nM -5.48%

NC(=O)c1[nH]cnc1O
inactive: 1 nM 0.65% | 8.33 nM 1.77% | 100 nM 0.2% | 833.33 nM -1.72% | 10000 nM 3.24%

CC1=C(C(=O)O)N2C(=O)[C@@H](NC(=O)[C@H](N)c3ccccc3)[C@H]2SC1 [cephalexin]
inactive: 1 nM 2.47% | 8.33 nM 0.37% | 100 nM 0.73% | 833.33 nM -1.01% | 10000 nM -3.66%

O=c1c(O[C@@H]2O[C@H](CO)[C@H](O)[C@H](O)[C@H]2O)c(-c2ccc(O)c(O)c2)oc2cc(O)cc(O)c12 [hyperin]
inactive: 1 nM 0.95% | 8.33 nM 2.27% | 100 nM -0.59% | 833.33 nM -1.62% | 10000 nM 0.59%

Cc1ccccc1C(=O)c1ccc(Nc2ccc(Br)cc2N)cc1Cl
inactive: 1 nM 1.98% | 8.33 nM 1.13% | 100 nM -4.39% | 833.33 nM -0.22% | 10000 nM 3.01%

COCCNC(=O)Cn1cnc([N+](=O)[O-])n1 [sanazole]
inactive: 1 nM -0.19% | 8.33 nM 0.45% | 100 nM -0.68% | 833.33 nM -0.43% | 10000 nM -3%

CC(C)n1cnc2c(C(=O)N[C@H]3CN4CCC3CC4)cc(Cl)cc21
inactive: 1 nM -1.27% | 8.33 nM -1.37% | 100 nM -1.13% | 833.33 nM 1.32% | 10000 nM -4.61%

From the supplement of paper PMC13380429
